# Bioassay records: PubChem BioAssay, National Center for Advancing Translational Sciences (NCATS)
# CtBP-E1A inh – qHTS Assay for Inhibitors of the CtBP/E1A Interaction; CtBP / adenovirus E1A interaction (AlphaScreen); AlphaScreen GST-E1A/His-CtBP binding, 1536-well; stronger effect = lower value; activity change, % (test concentration not listed); 0.49% of 340,000 active; AID 651724, 2012; in the data active = activity change below about -65%; inconclusive = mostly about -30% to -63%
#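 In 5 uL wells, 23 nL compound meets equimolar GST-E1A and His-CtBP (5X stock 125 nM each) for 2 h, 37 °C. Beads (5X, 50 ug/mL) then 1 h, 37 °C, dark.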
# TDP1 cell CPT – qHTS for Inhibitors of human tyrosyl-DNA phosphodiesterase 1 (TDP1): qHTS in cells in presence of CPT; chicken DT40 Tdp1-/-;hTDP1 cells + 20 nM CPT, ATP luminescence, 48 h; Potency, µM (series often up to 46.2 µM), for the others: at the top dose activity change, negative = growth inhibition, actives largely listed as inhibitors; 12% of 420,000 active; AID 686979, 2013; also: potency is read from the fitted curve at half-maximal effect; nearly all actives have a fitted effect of over 55% in size
#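 Chicken DT40 Tdp1-/- cells complemented with human TDP1, 400 cells/well, exposed to compounds plus 20 nM camptothecin for at least 48 h at 37 C; viability read as ATP content by CellTiter-Glo luminescence.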
# IL1B secr inh – qHTS for Inhibitors of Inflammasome Signaling: IL-1-beta AlphaLISA Primary Screen; THP-1 LPS/ATP IL-1B secretion, AlphaLISA, 16 h; stronger effect = lower value; activity change, % at 57.5 µM; 4.7% of 360,000 active; in the data active = activity change below about -50%; inconclusive = mostly about -30% to -49%
#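 THP-1 cells pretreated 1 hr with compounds (up to 57.5 uM final), then stimulated with LPS (250 ng/mL final) plus ATP (1.25 mM final); secreted IL-1B measured by AlphaLISA after 16 hr, decreased signal indicating inhibition.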
# TDP1 block – qHTS Assay for Inhibitors of Tyrosyl-DNA Phosphodiesterase (TDP1); recombinant TDP1, AlphaScreen DNA substrate cleavage; Potency, µM (highest dose often 130 µM), inactives show at the top dose activity change, negative = inhibition, most hits filed as inhibitors; 0.28% of 350,000 active; Tyrosyl-DNA phosphodiesterase 1 (Homo sapiens), Q9NUW8; also: potency is read from the fitted curve at half-maximal effect; nearly all actives have a fitted effect of over 40% in size
#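 Here, a 5' biotin and 3' phosphotyrosine-FITC DNA oligonucleotide reports Tdp1 activity: intact substrate bridges AlphaScreen beads, while cleavage leaves a 3' phosphate and drops signal. All incubations at room temperature.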
# TDP1 cell noCPT – qHTS for Inhibitors of human tyrosyl-DNA phosphodiesterase 1 (TDP1): qHTS in cells in absence of CPT; DT40 Tdp1-/- hTDP1 cells, no CPT, ATP luminescence, 48 h; Potency, µM (series often up to 46.2 µM), inactives show at the top dose activity change, negative = growth inhibition, actives largely listed as inhibitors; 15% of 420,000 active; also: potency is read from the fitted curve at half-maximal effect; nearly all actives have a fitted effect of over 55% in size
#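 Growth kinetics read by CellTiter-Glo luminescence after ≥48 hr at 37 °C. Cells: DT40 Tdp1-/- stably carrying human TDP1, 400 per well, compound exposure in the absence of CPT (DMSO vehicle).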
# Six1-Eya2 blk – qHTS Assay for Inhibitors of the Six1/Eya2 Interaction; Homeobox protein SIX1 (Homo sapiens) + Protein phosphatase EYA2 (Homo sapiens), …; AlphaScreen GST-Six1/His-Eya2 binding, biochemical; stronger effect = lower value; activity change, % (concentration not given with the values); 0.56% of 360,000 active; AID 651725, 2012; in the data active = activity change below about -65%; inconclusive = mostly about -30% to -63%
#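 Six1/Eya2 binding was read as AlphaScreen signal after compounds were pinned into GST-Six1 plus His-tagged Eya2 (5X stock 250/500 nM) in pH 8.0 Tris/NaCl/TCEP buffer, beads added, then incubated 1 h, 37 C, dark.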
# Starred values were filed as active, the others as inactive; ? = inconclusive; / = no result shown; ! = a repeat was not active; [ ] = another dose, or the depositor's remark. A selection: hits, their analogues and other compounds. The true share with any hit is near 18%. Unless noted, calls follow the shape of the dose curve; as a rule, active = well fitted curve in the direction sought with a large enough effect; inconclusive = small, poorly fitted or top-dose-only effect, or another doubt; inactive = no such curve, though single readings can be large; an effect the other way counts as inactive or inconclusive. % is scaled to controls: 0 for no effect and ±100 for the full control effect.
SMILES,CtBP-E1A inh,TDP1 cell CPT,IL1B secr inh,TDP1 block,TDP1 cell noCPT,Six1-Eya2 blk
COc1ccccc1C1c2ccc3ccccc3c2Oc2ncn(CCN(C)C)c(=N)c21 (stereo not given),-8.9,?,-97.6*,/,16.4µM*,1.5
CCN(CCNC(=O)C1CCN(S(=O)(=O)c2c(C)noc2C)CC1)c1ccccc1,-11.1,?,4.8,5.4%,23.1µM*,-8.2
COc1ccccc1CNC(=O)CSc1n[nH]c(N)n1,2.9,10.2%,4.5,-17.1%,-1.2%,3.1
CCc1nc2ccc(C(=O)N3CCN(c4cc(C)ccc4C)CC3)cc2nc1CC,-0.7,?,16.4,0.5%,?,-8.1
CC1(C(=O)NS(=O)(=O)c2cccs2)CCN1C(=O)c1cccc(F)c1 (stereo not given),6.6,-2.0%,9.6,/,5.8%,0.1
COc1cc2cc(C(=O)NCCc3c[nH]c4ccccc34)c(N)nc2cc1OC,-10.1,?,?,/,16.4µM*,-10.3
CCCCNC(=S)Nc1ccc(C(F)(F)F)cc1,8.0,?,-93.7*,1.2%,?,1.8
COc1cc(NC(=O)CCN2CC(C)OC(C)C2)cc(OC)c1 (stereo not given),-1.7,1.8%,-3.7,/,-1.6%,-11.6
COc1cc(/C=C/C(=O)Nc2ccc(N3CCCCC3)c(S(=O)(=O)Nc3ccccc3Cl)c2)cc(OC)c1OC,-1.1,?,16.8,4.2%,2.59µM*,-2.3
CCCNC(=O)C1(C)CCCN(CCOc2ccccc2)C1 (stereo not given),8.3,?,-15.3,/,?,2.6
Cc1nc(NC(=O)COC(=O)CNC(=O)c2ccco2)c(Cl)cc1Cl,8.1,-4.4%,0.5,-3.1%,-0.8%,6.3
CC(Sc1nc2ncc(Cl)cc2[nH]1)C(=O)Nc1ccccc1[N+](=O)[O-] (stereo not given),-1.7,?,6.3,/,?,2.5
COc1cccc(N2C(=O)C(CC(=O)Nc3ccccc3)N(CCc3sccc3C)C2=O)c1 (stereo not given),/,18.4µM*,/,1.3%,?,/
CC(C)(C)c1ccc(S(=O)(=O)NCc2ccccn2)cc1,-9.1,-18.0%,-4.9,/,?,0.5
Cc1cccc(-n2c3nc(=O)[nH]c(=O)c-3cc3c(Cl)cccc32)c1C,/,0.82µM*,/,-4.0%[12.3 µM],0.581µM*,/
Cc1ccc(OCCCCN2CCC(C)CC2)cc1,6.1,3.1%,-1.7,/,-17.0%,4.6
CCCCCN1C(C(=O)c2ccccc2)=C(NC(=O)c2ccc(C)cc2)c2ccccc2S1(=O)=O,/,18.4µM*,/,6.3%,16.4µM*,/
Cc1ccc(-c2nnc(SCC(N)=O)nc2-c2ccc(C)cc2)cc1,-8.3,?,10.9,-3.9%,?,-9.5
CCc1nc2ccc(C(=O)NCCc3ccc(SC)cc3)cc2nc1CC,/,?,/,4.4%,?,/
O=C(Nc1ccc(Cl)cc1)N(Cc1cccs1)Cc1cccs1,9.2,18.4µM*,-23.8,-4.5%,?,7.7
